“And” between values parts separate entries of the source, which are not always exact repeats. Equal entries are not always repeated. A structure can be active in one record and inactive in another. The source made the active and inactive calls. How the source made its calls: active means hit-call score of the fitted dose curve at least 0.9, where 1 is the maximum; inactive means score below 0.9.
Assays:
[1] = read-out: TIMP metallopeptidase inhibitor 2 (TIMP2), TIMP2 (gene 7077); assay: BSK_KF3CT_TIMP2: BioMAP Diversity Plus: KF3CT Assay for TIMP metallopeptidase inhibitor 2 (TIMP2) Biomarker Activity (AID 2283071); settings: primary human keratinocytes with fibroblasts; actives raise or lower the signal
Summary of the method: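 Chemicals were dosed onto human skin primary co-cultures of keratinocytes and foreskin fibroblasts, and TIMP-2 was measured by ELISA after 24 hours. Activity in either direction was fitted relative to DMSO.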

[2] = read-out: Transforming growth factor beta 1 (TGFb1), TGFB1 (gene 7040); assay: BSK_KF3CT_TGFb1: BioMAP Diversity Plus: KF3CT Assay for Transforming growth factor beta 1 (TGFb1) Biomarker Activity (AID 2283072); settings: primary human keratinocytes with fibroblasts; actives raise or lower the signal
Summary of the method: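 KF3CT co-culture (keratinocytes + fibroblasts), 24 h exposure → TGF-b1 ELISA → bidirectional fit, DMSO = baseline. Parallel SRB total-protein staining (0.1% SRB, 10% TCA fixation, 560 nm) for cytotoxicity.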

[3] = read-out: C-C motif chemokine 2 (Homo sapiens) (UniProt P13500); assay: BSK_KF3CT_MCP1: BioMAP Diversity Plus: KF3CT Assay for Monocyte Chemoattractant Protein 1 (MCP1/CCL2) Biomarker Activity (AID 2283073); settings: primary human keratinocytes with fibroblasts; actives raise or lower the signal
Summary of the method: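 ELISA read-out of MCP-1, 24 h post-dose, in primary human skin keratinocytes co-cultured with fibroblasts. Parallel SRB staining monitors cytotoxicity; changes fitted both directions relative to DMSO.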

[4] = read-out: Matrix Metallopeptidase 9 (MMP9), MMP9 (gene 4318); assay: BSK_KF3CT_MMP9: BioMAP Diversity Plus: KF3CT Assay for Matrix Metallopeptidase 9 (MMP9) Biomarker Activity (AID 2283074); settings: primary human keratinocytes with fibroblasts; actives raise or lower the signal;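 on AC50: MMP9 protein level quantified by ELISA in the co-culture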
Summary of the method: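 ELISA read-out of MMP-9 at 24 h post-dosing in a co-culture of human skin keratinocytes and foreskin fibroblasts. Gain or loss of signal was fitted in both directions against DMSO.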

[5] = read-out: urokinase plasminogen activator (uPA), PLAU (gene 5328); assay: BSK_KF3CT_uPA: BioMAP Diversity Plus: KF3CT Assay for urokinase plasminogen activator (uPA) Biomarker Activity (AID 2283075); settings: primary human keratinocytes with fibroblasts; actives raise or lower the signal
Summary of the method: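 Skin co-culture (keratinocytes + foreskin fibroblasts), human primary; 24 h post-dose; uPA by ELISA; gain/loss fit vs DMSO baseline.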

CD40, CD40 (gene 958) [6] = assay: BSK_LPS_CD40: BioMAP Diversity Plus: LPS Assay for CD40 Biomarker Activity (AID 2283076); settings: primary human HUVEC with PBMC; actives raise or lower the signal
Summary of the method: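 In the LPS system of human endothelial cells with peripheral blood mononuclear cells, CD40 levels were read by ELISA 24 h post-treatment. Signal changes in either direction were fitted against the DMSO baseline, with parallel SRB protein staining.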

[7] = read-out: E-selectin (Homo sapiens) (UniProt P16581); assay: BSK_LPS_Eselectin: BioMAP Diversity Plus: LPS Assay for Eselectin Biomarker Activity (AID 2283077); settings: primary human HUVEC with PBMC; actives raise or lower the signal
Summary of the method: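 E-selectin ELISA on LPS-stimulated endothelial cell/PBMC co-cultures, read 24 h post-treatment; gains and losses fitted against DMSO. Parallel SRB staining (0.1% SRB after 10% TCA fixation, 560 nm) flags overt cytotoxicity.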

[8] = read-out: Interleukin-8 (IL8), CXCL8 (gene 3576); assay: BSK_LPS_IL8: BioMAP Diversity Plus: LPS Assay for Interleukin-8 (IL8) Biomarker Activity (AID 2283078); settings: primary human HUVEC with PBMC; actives raise or lower the signal
Summary of the method: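 ELISA read-out of IL-8 after 24 h chemical treatment of LPS-activated endothelial/PBMC human primary co-cultures. Changes either up or down relative to DMSO; overt cytotoxicity checked by sulforhodamine B staining in parallel wells.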

[9] = BSK_LPS_SRB: Viability Assessment in the BioMAP Diversity Plus: LPS Assay (AID 2283079); settings: primary human HUVEC with PBMC;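 further: total protein by sulforhodamine B absorbance as a cytotoxicity measure; measured one day after compound addition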
Summary of the method: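 SRB viability endpoint: cells fixed with 10% TCA, stained with 0.1% SRB, read at 560 nm, 24 h post-dose. HUVEC/PBMC co-culture; signal change in either direction scored relative to DMSO.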

[10] = read-out: Interleukin-1 alpha (IL1a), IL1A (gene 3552); assay: BSK_LPS_IL1a: BioMAP Diversity Plus: LPS Assay for Interleukin-1 alpha (IL1a) Biomarker Activity (AID 2283080); settings: primary human HUVEC with PBMC; actives raise or lower the signal
Summary of the method: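 Readout is IL-1a level by ELISA, 24 h post-dose, fitted as gain or loss relative to DMSO. System: LPS-activated human primary co-culture of vascular endothelium and peripheral blood mononuclear cells, with parallel SRB total-protein cytotoxicity.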

[11] = read-out: Monocyte Chemoattractant Protein-1 (MCP1), CCL2 (gene 6347); assay: BSK_LPS_MCP1: BioMAP Diversity Plus: LPS Assay for Monocyte Chemoattractant Protein-1 (MCP1) Biomarker Activity (AID 2283081); settings: primary human HUVEC with PBMC; actives raise or lower the signal;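 on AC50: secreted MCP-1 protein quantified by ELISA in culture supernatant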
Summary of the method: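 Secreted MCP-1 read by ELISA at 24 h post-dosing in an LPS-activated co-culture of endothelial cells with peripheral blood mononuclear cells. Fits run in both directions, DMSO as baseline; parallel SRB staining tracks overt cytotoxicity.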

[12] = BSK_LPS_PGE2: BioMAP Diversity Plus: LPS Assay for Prostaglandin E2 (PGE2) Biomarker Activity (AID 2283082); settings: primary human HUVEC with PBMC; actives raise or lower the signal;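 on AC50: secreted prostaglandin E2 measured by ELISA in LPS-stimulated co-culture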
Summary of the method: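 Compounds were added to the LPS co-culture of endothelium and PBMC, and PGE2 was measured by ELISA after 24 h. Responses in either direction were fitted with DMSO as baseline.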

[13] = read-out: Macrophage colony-stimulating factor (MCSF), CSF1 (gene 1435); assay: BSK_LPS_MCSF: BioMAP Diversity Plus: LPS Assay for Macrophage colony-stimulating factor (MCSF) Biomarker Activity (AID 2283083); settings: primary human HUVEC with PBMC; actives raise or lower the signal
Summary of the method: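 Bidirectional fitting against DMSO was applied to M-CSF levels read by ELISA at 24 h post-dose. The system pairs human umbilical vein endothelium with peripheral blood mononuclear cells; parallel SRB staining tracked cytotoxicity.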

[14] = read-out: Tissue Factor, F3 (gene 2152); assay: BSK_LPS_TissueFactor: BioMAP Diversity Plus: LPS Assay for Tissue Factor Biomarker Activity (AID 2283084); settings: primary human HUVEC with PBMC; actives raise or lower the signal
Summary of the method: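 Compound was added to an endothelial cell/PBMC co-culture, and after 24 h tissue factor (CD142) was read by ELISA. Gain or loss of signal was fitted against a DMSO baseline, and parallel SRB staining (560 nm) tracked overt cytotoxicity.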

[15] = read-out: Tumor necrosis factor (Homo sapiens) (UniProt P01375); assay: BSK_LPS_TNFa: BioMAP Diversity Plus: LPS Assay for Tumour Necrosis Factor alpha (TNFa) Biomarker Activity (AID 2283085); settings: primary human HUVEC with PBMC; actives raise or lower the signal;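 on AC50: TNFa protein level quantified by ELISA in the co-culture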
Summary of the method: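 Cells (umbilical vein endothelium plus peripheral blood mononuclear cells) were dosed with chemical, incubated 24 h, then TNFa was quantified by ELISA; values derive from bidirectional fitting with DMSO as baseline.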

[16] = read-out: Vascular cell adhesion molecule 1 (VCAM1), VCAM1 (gene 7412); assay: BSK_LPS_VCAM1: BioMAP Diversity Plus: LPS Assay for Vascular cell adhesion molecule 1 (VCAM1) Biomarker Activity (AID 2283086); settings: primary human HUVEC with PBMC; actives raise or lower the signal
Summary of the method: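 Cells are dosed in an LPS-stimulated endothelial/mononuclear co-culture and, after 24 h, VCAM-1 is quantified by ELISA. Activity in either direction is fitted relative to the DMSO negative control.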

CD38, CD38 (gene 952) = assay: BSK_SAg_CD38: BioMAP Diversity Plus: SAg Assay for CD38 Biomarker Activity (AID 2283087); settings: primary human HUVEC with PBMC; actives raise or lower the signal
Summary of the method: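 CD38 quantified by ELISA (fluorescence) in a superantigen-activated endothelial cell–PBMC co-culture at 24 h post-dose. Activity fitted in both directions relative to DMSO; parallel SRB and Alamar Blue cytotoxicity read-outs.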

CD40, CD40 (gene 958) [17] = assay: BSK_SAg_CD40: BioMAP Diversity Plus: SAg Assay for CD40 Biomarker Activity (AID 2283088); settings: primary human HUVEC with PBMC; actives raise or lower the signal
Summary of the method: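 CD40 is measured by fluorescence ELISA in an endothelial/PBMC primary human co-culture at 24 h post-dose. Fitting is bidirectional, DMSO baseline. Parallel SRB staining (560 nm) flags cytotoxicity.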

[18] = read-out: Monocyte Chemoattractant Protein-1 (MCP1), CCL2 (gene 6347); assay: BSK_SAg_MCP1: BioMAP Diversity Plus: SAg Assay for Monocyte Chemoattractant Protein-1 (MCP1) Biomarker Activity (AID 2283090); settings: primary human HUVEC with PBMC; actives raise or lower the signal
Summary of the method: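 Values derive from bidirectional fitting of ELISA-measured MCP1 against DMSO controls. Readings were taken 24 h after dosing human vascular endothelial cells co-cultured with peripheral blood mononuclear cells under superantigen stimulation.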

CD69, CD69 (gene 969) = assay: BSK_SAg_CD69: BioMAP Diversity Plus: SAg Assay for CD69 Biomarker Activity (AID 2283089); settings: primary human HUVEC with PBMC; actives raise or lower the signal;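 on AC50: cell surface CD69 protein quantified by ELISA with fluorescence detection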
Summary of the method: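 Primary human vascular co-culture (umbilical vein endothelium with peripheral blood mononuclear cells) exposed to test chemical for 24 h. CD69 levels quantified by fluorescence ELISA; DMSO served as negative control for bidirectional fitting.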

Measured: AC50

E-selectin (Homo sapiens), sequence (P16581 whole entry, looked up): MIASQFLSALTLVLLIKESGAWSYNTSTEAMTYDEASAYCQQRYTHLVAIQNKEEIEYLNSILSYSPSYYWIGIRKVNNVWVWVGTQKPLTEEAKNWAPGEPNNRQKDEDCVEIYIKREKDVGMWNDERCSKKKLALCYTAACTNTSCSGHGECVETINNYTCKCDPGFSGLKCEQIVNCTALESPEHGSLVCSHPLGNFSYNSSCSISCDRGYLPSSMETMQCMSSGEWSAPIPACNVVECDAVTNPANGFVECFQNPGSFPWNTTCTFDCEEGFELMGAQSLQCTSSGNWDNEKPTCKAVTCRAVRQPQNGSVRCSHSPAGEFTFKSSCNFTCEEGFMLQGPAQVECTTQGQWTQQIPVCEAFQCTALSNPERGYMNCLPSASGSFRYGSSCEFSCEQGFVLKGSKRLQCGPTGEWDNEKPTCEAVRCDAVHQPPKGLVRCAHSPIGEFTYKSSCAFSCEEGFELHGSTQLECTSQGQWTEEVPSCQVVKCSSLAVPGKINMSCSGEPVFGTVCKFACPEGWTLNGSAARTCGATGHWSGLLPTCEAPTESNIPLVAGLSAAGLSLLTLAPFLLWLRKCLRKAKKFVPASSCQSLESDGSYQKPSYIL
Tumor necrosis factor (Homo sapiens), sequence (P01375 whole entry, looked up): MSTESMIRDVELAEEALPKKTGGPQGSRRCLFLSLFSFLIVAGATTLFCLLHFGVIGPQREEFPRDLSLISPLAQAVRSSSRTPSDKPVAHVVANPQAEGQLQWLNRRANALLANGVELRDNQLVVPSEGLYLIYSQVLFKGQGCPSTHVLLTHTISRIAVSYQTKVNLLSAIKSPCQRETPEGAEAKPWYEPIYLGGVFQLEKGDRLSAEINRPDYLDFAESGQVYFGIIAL

CC(c1ccc(O)cc1)(c1ccc(O)cc1)c1ccc(O)cc1
inactive: [8] | [10] | [14]
active: [1] 13.1 µM | [2] 11.4 µM | [3] 20 µM | [4] 25.2 µM | [5] 20 µM | CD40, CD40 (gene 958) [6] 20 µM | [7] 32.7 µM | [9] 23.9 µM | [11] 20 µM | [12] 34.6 µM | [13] 26.4 µM | [15] 32.6 µM | [16] 16.2 µM | CD38, CD38 (gene 952) 24.5 µM | CD40, CD40 (gene 958) [17] 20.5 µM | [18] 25.9 µM

O=C(O)C(F)(F)C(F)(F)C(F)(F)C(F)(F)C(F)(F)C(F)(F)C(F)(F)C(F)(F)F
inactive: [1] | [2] | [3] | CD40, CD40 (gene 958) [6] | [8] | [9] | [10] | [11] | [13] | [15] | [16] | CD38, CD38 (gene 952) | CD40, CD40 (gene 958) [17] | [18]
active: [3] 17.7 µM and 24.9 µM | [4] 33.2 µM and 35.9 µM and 30 µM | CD40, CD40 (gene 958) [6] 48.3 µM and 45.1 µM | [8] 7.33 µM and 50.3 µM | [9] 53.5 µM and 55 µM | [10] 44.1 µM | [11] 47.9 µM and 58.4 µM | [12] 20 µM and 19.9 µM and 14.8 µM | [16] 51.5 µM and 54.3 µM | CD38, CD38 (gene 952) 49.6 µM and 47 µM | CD40, CD40 (gene 958) [17] 30 µM | [18] 47.6 µM

NS(=O)(=O)C(F)(F)C(F)(F)C(F)(F)C(F)(F)C(F)(F)C(F)(F)C(F)(F)C(F)(F)F
inactive: [11] | [12] | [16]
active: [1] 26 µM and 40.7 µM and 44.4 µM | [2] 9.43 µM | [3] 33.4 µM and 48.9 µM and 52.2 µM | [4] 12.2 µM and 19.9 µM and 20.4 µM | CD40, CD40 (gene 958) [6] 23.9 µM and 39.6 µM and 39.1 µM | [7] 29.7 µM and 54.3 µM and 58.5 µM | [8] 30.1 µM and 45.6 µM and 49.8 µM | [9] 28.9 µM and 44.6 µM and 44.3 µM | [10] 32.1 µM and 48.7 µM and 52.2 µM | [11] 55.7 µM and 57.3 µM | [12] 52.2 µM and 51.9 µM | [13] 30.9 µM and 54.9 µM and 51.8 µM | [15] 28.6 µM and 49.6 µM and 49.3 µM | [16] 53.8 µM and 46.6 µM | CD38, CD38 (gene 952) 27.8 µM and 43.8 µM and 42.4 µM | CD40, CD40 (gene 958) [17] 27.7 µM and 46.1 µM and 45.8 µM | CD69, CD69 (gene 969) 27.4 µM and 40.8 µM and 43.4 µM | [18] 31.2 µM and 54.2 µM and 54.5 µM

CCOP(=S)(OCC)SCSC(C)(C)C
active: CD40, CD40 (gene 958) [6] 36.2 µM | [15] 35.2 µM
inactive: [1] | [2] | [3] | [4] | [5] | [8] | [9] | [10] | [11] | [12] | [13] | [16] | CD38, CD38 (gene 952) | CD40, CD40 (gene 958) [17] | [18]

CN(C)CCO
inactive: [1] | [2] | [3] | [4] | [5] | CD40, CD40 (gene 958) [6] | [8] | [9] | [10] | [11] | [12] | [13] | [14] | [15] | [16] | CD38, CD38 (gene 952) | CD40, CD40 (gene 958) [17] | CD69, CD69 (gene 969) | [18]
